High-throughput results (PubChem)
Shown are actives, neighbours in structure and some others; about 2.2% of the full set was active somewhere.
ADAM10 inh – ADAM10 inhibition, QFRET primary screen; inhibition, % at 7 µM; recombinant ADAM10, EDANS/DABCYL FRET peptide cleavage, 3 h; 370,000 tested, 0.62% active; O14672;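 active = inhibition above a per-campaign cutoff equal to the mean of compounds falling between control-based bounds plus 3 SD, cut at about 20% in these data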
NPR2 activator – GC-B (human) receptor activation; AID 1920062; 370,000 tested, 0.11% active; P20594; activation, % at 10 µM; HEK293-GC-B cells, CNP EC30, cGMP TR-FRET; 0% at EC30 CNP, 100% saturating CNP;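 active = activation at 10 µM reaching about 35% in either raw or pattern-adjusted values, limit read from the data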
GC-A act – GC-A (human) enzyme activation | P16066 | HEK293 GC-A cells, cGMP TR-FRET, EC30 ANP; 0% at EC30 ANP, 100% saturating ANP | activation, % at 10 µM | 370,000 tested, 0.14% active | AID 1671463; in the data active = activation above about 40%
KLK7 zymogen act – proKLK7 (human) activation, primary screen | AID 652039 | purified proKLK7, EDANS-DABCYL substrate fluorescence; 100% is mature enzyme control, 0% vehicle | 370,000 tested, 0.9% active | activation, % at 7 µM | P49862;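 active = activation above the mean of all tested compounds plus 3 SD, computed per campaign excluding outliers beyond control limits, cut at about 13% in these data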
Target sequence (P49862 whole entry, looked up): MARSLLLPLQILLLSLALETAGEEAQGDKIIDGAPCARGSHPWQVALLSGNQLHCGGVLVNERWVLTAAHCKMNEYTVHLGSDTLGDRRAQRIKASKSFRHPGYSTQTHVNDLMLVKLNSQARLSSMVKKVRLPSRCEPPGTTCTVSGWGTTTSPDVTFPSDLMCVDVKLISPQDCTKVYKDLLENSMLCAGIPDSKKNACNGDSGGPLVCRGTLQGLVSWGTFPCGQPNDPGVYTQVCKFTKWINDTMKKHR
ADAM17 inh – inhibitors of human ADAM17. inhibition, % at 6.95 µM. recombinant ADAM17, EDANS/DABCYL FRET peptide cleavage. AID 720648. P78536. 370,000 tested, 0.83% active;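 active = inhibition above the mean of compounds lying between control limits plus 3 SD, set per campaign, cut at about 8.5% in these data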
proKLK7 act conf – confirmation of human kallikrein-7 zymogen activators; shares compounds with KLK7 zymogen act; purified proKLK7, EDANS-DABCYL substrate fluorescence; scaled: vehicle 0, mature enzyme 100; activation, % at 7 µM; 3,200 tested, 68% active;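 active = activation, as change over the incubation, above the mean of all tested compounds plus 3 SD, cut at about 13% in these data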
EDANS-DABCYL int – optically interferes with EDANS-DABCYL signal, flagging KLK7 hits | EDANS-DABCYL substrate fluorescence interference, no enzyme, 4 h; solvent 0%, active enzyme control 100% | activation, % at 7 µM | AID 686952 | 3,200 tested, 80% active | shares compounds with KLK7 zymogen act;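 active = activation above the all-compound mean plus 3 SD, ignoring values outside control-based bounds, cut at about 4.8% in these data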;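 note: value is the 4 h activation minus the activation read at time zero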
EDANS interf – counter-screen for kallikrein-7 activators: EDANS-DABCYL interference, dose response; shares compounds with KLK7 zymogen act; EDANS-DABCYL peptide fluorescence interference, no enzyme; EC50, µM; 250 tested, 20% active;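 active = compounds that raise the fluorescence signal in this interference counterscreen, with EC50 at or below 10 µM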;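 note: intact quenched peptide substrate alone read at 355 nm excitation and 520 nm emission; signal is fluorescence gain from T0 to T4 after four hours at room temperature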
Each line names hits and unclear results; the compound was inactive in the other large screens (follow-up assays come after a bar, where shown); ! = not active in a repeat.

COc1ccc2c(C)c(Cl)c(=O)oc2c1	none
CCCc1cc2c(=O)c(-c3cscn3)c(C(=O)OCC)oc2cc1O	none
Cc1ccc(-c2cn3c(=O)cc(C)[nH]c3n2)cc1	none
O=C(O)CCC(=O)NN1C(=O)c2ccccc2NC1c1ccco1 (configuration not stated)	KLK7 zymogen act 15 | proKLK7 act conf 49 | EDANS-DABCYL int 16 | EDANS interf inactive
Cc1cc(OC(C)C(=O)NCC2CCC(C(=O)O)CC2)c2c(C)c(Cc3ccccc3)c(=O)oc2c1 (configuration not stated)	none
COc1ccc(-c2csc(-c3ccc(C(=O)O)cc3)n2)cc1	KLK7 zymogen act 21.9 | proKLK7 act conf 35.1 | EDANS-DABCYL int 53.0
CCCc1cc(=O)oc2c(CN3CCOCC3)c(O)ccc12	KLK7 zymogen act 75 | proKLK7 act conf 72 | EDANS-DABCYL int 63
N#Cc1cc2c(=O)n3ccccc3nc2n(-c2ccccc2Cl)c1=O	KLK7 zymogen act 31 | proKLK7 act conf 32 | EDANS-DABCYL int 36
COc1ccc(CCN2CC(O)=C(c3nc(C)cs3)C2=N)cc1OC	none
O=C1N[C@@H](Cc2ccccc2)COC(=O)[C@@H](Cc2ccc(F)cc2)C/C=C\C[C@@H]1CC(=O)N(CCO)Cc1ccccc1	none
CCNC(=S)NNC(=O)c1cccn(Cc2ccc(Cl)cc2Cl)c1=O	KLK7 zymogen act 32.3 | proKLK7 act conf 30.7 | EDANS-DABCYL int 47.5
CCOC(=O)N1CCC(N2CCCC(C(=O)c3cc(C)c(OC)c(C)c3)C2)CC1 (configuration not stated)	none
O=C(O)c1c2c(nc3ccccc13)/C(=C/c1ccc(O)cc1)CC2	KLK7 zymogen act 28 | proKLK7 act conf 68 | EDANS-DABCYL int 70
Cc1cccc(-n2c(O)c(C=Nc3ccccc3O)c3ccccc3c2=O)n1	KLK7 zymogen act 18 | proKLK7 act conf inactive | EDANS-DABCYL int 9.4
N#Cc1cc2ccc(N3CCOCC3)cc2cc1C#N	KLK7 zymogen act 33.6 | proKLK7 act conf inactive | EDANS-DABCYL int inactive
CCCCN(C(=O)NC(=O)Nc1ccc(C)cn1)S(C)(=O)=O	KLK7 zymogen act 18.9 | proKLK7 act conf inactive | EDANS-DABCYL int inactive
COc1ccc(Cn2cc(F)c(=O)n(C)c2=O)cc1[N+](=O)[O-]	none
CC1(C)O[C@@H]2C[C@H]3[C@@H]4CCC5=CC(=O)C=C[C@]5(C)[C@@]4(F)[C@@H](O)C[C@]3(C)[C@]2(C(=O)CO)O1	none
O=C(COC(=O)c1ccccc1NCCO)NNC(=O)c1cccs1	KLK7 zymogen act 38 | proKLK7 act conf 35 | EDANS-DABCYL int 37
O=C(OC1CCOC1=O)c1cc(-c2ccc(Br)cc2)nc2ccccc12 (configuration not stated)	none
CCNC(=S)NNC(=O)c1cccs1	none
COC(=O)C(CCCCN1C(=O)C2C3C=CC(C3)C2C1=O)N1C(=O)C2C3C=CC(C3)C2C1=O (configuration not stated)	none
c1ccc(-c2cnc(-c3cccnc3)o2)cc1	none
CC(=O)N1CCN(C2=Nc3cccc4cccc2c34)CC1	KLK7 zymogen act 59.8 | proKLK7 act conf 21.8 | EDANS-DABCYL int 18.6 | EDANS interf inactive
COc1ccc2c3c([nH]c2c1)[C@H]1C[C@H]2[C@H](C[C@@H](O)[C@H](OC)[C@H]2C(=O)O)CN1CC3	KLK7 zymogen act 40.0 | proKLK7 act conf inactive | EDANS-DABCYL int 10.7
CCN(CC)c1ccc2c(O)cc(=O)oc2c1	none
COC(=O)[C@]12C[C@H](CC(=O)NCc3ccc(OC)c(OC)c3)C(=O)N(Cc3ccc(Cl)cc3Cl)C1=C[C@H](COCc1ccccc1)O[C@@H]2C	none
Cc1cc(=O)oc2c(C)c(OC(=O)c3ccco3)ccc12	KLK7 zymogen act 85 | proKLK7 act conf 601 | EDANS-DABCYL int 620
